# Test results taken from PubChem BioAssay (EPA / NIEHS).
# Records with an inconclusive call do not appear. The source made the active and inactive calls. Rule for the calls, unless noted: active = hit-call score of the fitted dose curve at least 0.9, where 1 is the maximum; inconclusive = response in the unintended direction; inactive = score below 0.9.
# Tests used:
# [1] = target: Cellular tumor antigen p53 (Homo sapiens) (UniProt P04637); experiment: TOX21_p53_BLA_p2_ratio: Tox21 HCT-116 p53 Agonism Beta-lactamase Assay, Ratio, Phase 2 (AID 2283592)
# Summary of the method: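 HCT116 cells carrying a p53-responsive beta-lactamase reporter were plated, incubated 5 h at 37C, then dosed with compounds in DMSO (217-fold dilution) for 16 h. CCF4-AM substrate was added for 2 h at room temperature; the 460/530 nm emission ratio gave gain-of-signal activity relative to DMSO.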
# [2] = target: Cellular tumor antigen p53 (Homo sapiens) (UniProt P04637); experiment: TOX21_p53_BLA_p3_ratio: Tox21 HCT-116 p53 Agonism Beta-lactamase Assay, Ratio, Phase 3 (AID 2283596)
# Summary of the method: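 HCT116 p53-bla cells (4000/well) given compound in DMSO (217-fold dilution) after 5 h, incubated 16 h at 37C. CCF4-AM substrate 2 h at room temperature; 460/530 nm emission ratio, gain fitted against DMSO.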
# [3] = TOX21_p53_BLA_p4_viability: Viability Assessment in the Tox21 HCT-116 p53 Agonism Beta-lactamase Assay, Phase 4 (AID 2283597);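 note: hits lower the luminescence signal meaning cytotoxicity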
# Summary of the method: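 HCT116 p53-bla cells (4000/well) rested 5 h at 37C, then received compounds in DMSO (217-fold dilution) for 16 h at 37C, 5% CO2. CellTiter-Glo was added after the CCF4-AM read, and luminescence was read after 30 min at room temperature.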
# [4] = target: Cellular tumor antigen p53 (Homo sapiens) (UniProt P04637); experiment: TOX21_p53_BLA_p4_ratio: Tox21 HCT-116 p53 Agonism Beta-lactamase Assay, Ratio, Phase 4 (AID 2283601)
# Summary of the method: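 Signal is the blue/green (460nm/530nm) ratio of cleaved versus uncleaved CCF4-AM substrate, read after 2 h substrate loading. Cells were HCT116 carrying the p53-responsive beta-lactamase reporter, dosed 16 h at 37C, 5% CO2; CellTiter-Glo measured in parallel.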
# [5] = target: Cellular tumor antigen p53 (Homo sapiens) (UniProt P04637); experiment: TOX21_p53_BLA_p5_ratio: Tox21 HCT-116 p53 Agonism Beta-lactamase Assay, Ratio, Phase 5 (AID 2283599)
# Summary of the method: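 Beta-lactamase reporter ratio (blue 460 nm over green 530 nm, 405 nm excitation) after 2 h CCF4-AM loading, in HCT-116 cells exposed 16 h at 37 C to compounds pinned at 217-fold dilution. Increases relative to DMSO baseline scored.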
# [6] = TOX21_p53_BLA_p5_viability: Viability Assessment in the Tox21 HCT-116 p53 Agonism Beta-lactamase Assay, Phase 5 (AID 2283600)
# Summary of the method: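 Cells were plated at 4000/well, rested 5 h at 37C, then given compounds in DMSO (217-fold dilution) for 16 h at 37C, 5% CO2. Following the CCF4-AM beta-lactamase read, CellTiter-Glo was added and luminescence was read after 30 min at room temperature.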
# [7] = tested on: Brachyury (BRA) Protein Expression, Deisenroth Lab, TBXT (gene 6862); experiment: CCTE_Deisenroth_DEVTOX-GLR_legacy_Bra: (Legacy) CCTE's DevTox GLR-Endo Assay Evaluation of Brachyury (BRA) Protein Expression, Deisenroth Lab (AID 2284329; active = hit-call score of the fitted dose curve at least 0.9, where 1 is the maximum; inactive = score below 0.9)
# Summary of the method: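 Human pluripotent RUES2-GLR line was exposed twice during 48 h differentiation to a 10-point series, 1 nM - 200 uM. Fraction of Bra-positive cells was scored by imaging against pluripotent baseline and fitted after 0.2% DMSO subtraction.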
# [8] = CCTE_Deisenroth_DEVTOX-GLR_legacy_CellCount: (Legacy) Viability Assessment in CCTE's DevTox GLR-Endo Assay, Deisenroth Lab (AID 2284331; active = hit-call score of the fitted dose curve at least 0.9, where 1 is the maximum; inactive = score below 0.9); details: actives raise or lower the signal
# Summary of the method: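 Seed RUES2-GLR 24 h; differentiate 48 h, dosing at 0 and 24 h; fix, stain nuclei; image 5 fields/well; count nuclei. Conc. 1 nM - 200 uM, single technical replicate, n=4 experiments; bidirectional fit vs 0.2% DMSO.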
# [9] = tested on: SRY-box transcription factor 17 (SOX17) Protein Expression, Deisenroth Lab, SOX17 (gene 64321); experiment: CCTE_Deisenroth_DEVTOX-GLR_legacy_Sox17: (Legacy) CCTE's DevTox GLR-Endo Assay Evaluation of SRY-box transcription factor 17 (SOX17) Protein Expression, Deisenroth Lab (AID 2284341; active = hit-call score of the fitted dose curve at least 0.9, where 1 is the maximum; inactive = score below 0.9); details: actives raise or lower the signal
# Summary of the method: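 Using the RUES2-GLR line, compounds are tested as 10-point series during 48-h defined-media differentiation. Sox17 reporter fluorescence per cell determines positivity; endpoint is percentage positive, analysed bidirectionally versus DMSO baseline.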
# [10] = tested on: SRY-box transcription factor 2 (SOX2) Protein Expression, Deisenroth Lab, SOX2 (gene 6657); experiment: CCTE_Deisenroth_DEVTOX-GLR_legacy_Sox2: (Legacy) CCTE's DevTox GLR-Endo Assay Evaluation of SRY-box transcription factor 2 (SOX2) Protein Expression, Deisenroth Lab (AID 2284346; active = hit-call score of the fitted dose curve at least 0.9, where 1 is the maximum; inactive = score below 0.9)
# Summary of the method: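 hPSC RUES2-GLR, 384-well; 24 h seed → 48 h endoderm differentiation, 2 doses q24h, 1 nM–200 uM. Fix, nuclear dye, 5 fields/well. Sox2+ cells/cell count; cell positive if >5x BMAD over endoderm ctrl; gain direction vs DMSO.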
# [11] = tested on: SRY-box transcription factor 17 (SOX17) Protein Expression, Deisenroth Lab, SOX17 (gene 64321); experiment: CCTE_Deisenroth_DEVTOX-GLR_Endo_SOX17: CCTE's DevTox GLR-Endo Assay Evaluation of SRY-box transcription factor 17 (SOX17) Protein Expression, Deisenroth Lab (AID 2284413; active = hit-call score of the fitted dose curve at least 0.9, where 1 is the maximum; inactive = score below 0.9)
# Summary of the method: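 Seed RUES2-GLR cells 24 h; start endoderm differentiation; dose at 0 and 24 h (1 nM - 200 uM, 10 points); fix at 48 h, stain nuclei, image 5 fields/well; compute SOX17+/total cells vs 0.2% DMSO.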
# [12] = tested on: Brachyury (BRA) Protein Expression, TBXT (gene 6862); experiment: CCTE_Deisenroth_DEVTOX-GLR_Endo_BRA: CCTE's DevTox GLR-Endo Assay Evaluation of Brachyury (BRA) Protein Expression, Deisenroth Lab (AID 2284417; active = hit-call score of the fitted dose curve at least 0.9, where 1 is the maximum; inactive = score below 0.9)
# Summary of the method: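 Percent BRA+ (mesoderm) RUES2-GLR cells after 48 h differentiation with two exposures, 1 nM - 200 uM; 0.2% DMSO control subtracted.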
# [13] = CCTE_Deisenroth_DEVTOX-GLR_Endo_CellCount: Viability Assessment in CCTE's DevTox GLR-Endo Assay, Deisenroth Lab (AID 2284420; active = hit-call score of the fitted dose curve at least 0.9, where 1 is the maximum; inactive = score below 0.9)
# Summary of the method: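 RUES2-GLR human pluripotent cells seeded 24 h, then differentiated 48 h with two chemical exposures at 24 h intervals (10-point, 1 nM - 200 uM). Fixed, nuclear-stained, imaged; nuclei counts give % change in cell count versus 0.2% DMSO.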
# [14] = tested on: SRY-box transcription factor 17 (SOX17) Protein Expression, Deisenroth Lab, SOX17 (gene 64321); experiment: CCTE_Deisenroth_DEVTOX-GLR_Pluri_SOX17: CCTE's DevTox GLR-Pluri Assay Evaluation of SRY-box transcription factor 17 (SOX17) Protein Expression, Deisenroth Lab (AID 2284427)
# Summary of the method: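 RUES2-GLR human pluripotent cells were seeded 24 h, then differentiated 48 h in defined media with two chemical exposures 24 h apart (10-point series, 1 nM - 200 uM). Fixed, nuclear-stained cells were imaged; %SOX17+ cells minus 0.2% DMSO control reported.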
# [15] = tested on: SRY-box transcription factor 2 (SOX2) Protein Expression, Deisenroth Lab, SOX2 (gene 6657); experiment: CCTE_Deisenroth_DEVTOX-GLR_Pluri_SOX2: CCTE's DevTox GLR-Pluri Assay Evaluation of SRY-box transcription factor 2 (SOX2) Protein Expression, Deisenroth Lab (AID 2284428; active = hit-call score of the fitted dose curve at least 0.9, where 1 is the maximum; inactive = score below 0.9)
# Summary of the method: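 Human pluripotent RUES2-GLR cells were seeded 24 h, then differentiated 48 h in defined media with two chemical doses at 24-h intervals (10-point, 1 nM–200 uM). Nuclear-stained cells were imaged; SOX2+ cells/cell count gave percent change versus 0.2% DMSO control.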
# [16] = tested on: Brachyury (BRA) Protein Expression, Deisenroth Lab, TBXT (gene 6862); experiment: CCTE_Deisenroth_DEVTOX-GLR_Pluri_BRA: CCTE's DevTox GLR-Pluri Assay Evaluation of Brachyury (BRA) Protein Expression, Deisenroth Lab (AID 2284429)
# Summary of the method: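 An inducible fluorescent BRA reporter in RUES2-GLR cells tracks mesoderm differentiation. Compounds (10 concentrations, 1 nM - 200 uM) are dosed twice within a 48-h differentiation. The endpoint subtracts the 0.2% DMSO control from percent BRA+ cells.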
# [17] = CCTE_Deisenroth_DEVTOX-GLR_Pluri_CellCount: Viability Assessment in CCTE's DevTox GLR-Pluri Assay Evaluation of Total Cell Counts, Deisenroth Lab (AID 2284430; active = hit-call score of the fitted dose curve at least 0.9, where 1 is the maximum; inactive = score below 0.9)
# Summary of the method: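 RUES2-GLR human pluripotent cells, seeded 24 h, then differentiated 48 h with two chemical exposures 24 h apart; 10-point series 1 nM - 200 uM. Fixed, nuclear-stained, imaged (5 fields/well); nuclei count as % change vs 0.2% DMSO.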
# Sequence of Cellular tumor antigen p53 (Homo sapiens) (P04637 whole entry, looked up): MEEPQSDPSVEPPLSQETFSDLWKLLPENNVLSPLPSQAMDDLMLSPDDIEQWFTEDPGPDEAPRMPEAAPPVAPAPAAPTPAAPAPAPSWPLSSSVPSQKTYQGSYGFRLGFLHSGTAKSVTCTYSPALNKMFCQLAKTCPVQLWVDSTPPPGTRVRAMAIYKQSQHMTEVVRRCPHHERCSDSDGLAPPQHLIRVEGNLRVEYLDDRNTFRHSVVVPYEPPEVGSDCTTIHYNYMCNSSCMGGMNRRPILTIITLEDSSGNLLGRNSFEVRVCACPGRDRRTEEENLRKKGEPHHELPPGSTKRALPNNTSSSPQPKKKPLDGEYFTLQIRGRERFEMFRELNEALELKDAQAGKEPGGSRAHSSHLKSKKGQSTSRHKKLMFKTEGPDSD
smiles,measurement,setting,value
CN1CCOC(c2ccccc2)c2ccccc2C1 (stereo not drawn),outcome,[1],inactive
same,outcome,[2],inactive
same,outcome,[3],inactive
same,outcome,[4],inactive
CC[C@]1(O)C[C@H]2CN(CCc3c([nH]c4ccccc34)[C@@](C(=O)OC)(c3cc4c(cc3OC)N(C=O)[C@H]3[C@@](O)(C(=O)OC)[C@H](OC(C)=O)[C@]5(CC)C=CCN6CC[C@]43[C@@H]65)C2)C1,AC50,[1],0.0112 µM (active)
same,AC50,[2],0.00209 µM (active)
same,AC50,[5],0.00486 µM (active)
same,outcome,[6],inactive
Cc1cnc(C)c(C)n1,outcome,[1],inactive
same,outcome,[2],inactive
same,outcome,[5],inactive
same,outcome,[6],inactive
same,outcome,[4],inactive
CCCCCC(N)=O,outcome,[1],inactive
same,outcome,[2],inactive
same,outcome,[5],inactive
same,outcome,[6],inactive
same,outcome,[4],inactive
COc1ccc(-c2cc(C(F)F)nn2-c2ccc(S(N)(=O)=O)cc2)cc1F,outcome,[1],inactive
same,outcome,[2],inactive
same,outcome,[3],inactive
same,outcome,[4],inactive
N[C@H](C(=O)O)[C@@H](O)c1ccc(O)c(O)c1,outcome,[1],inactive
same,outcome,[2],inactive
same,outcome,[3],inactive
same,outcome,[6],inactive
same,outcome,[4],inactive
O=C(CCN1CCC(c2ccccc2)C1)c1ccc2c(c1)OCCO2 (stereo not drawn),outcome,[1],inactive
same,outcome,[2],inactive
same,outcome,[3],inactive
same,outcome,[4],inactive
COc1ccc(Nc2ccc(OC)cc2)cc1,AC50,[1],71.5 µM (active)
same,outcome,[2],inactive
same,outcome,[3],inactive
same,AC50,[4],73.2 µM (active)
CO[C@H]1[C@@H](O)[C@H](N)[C@@H](O[C@H]2O[C@H]([C@H](C)N)CC[C@H]2N)[C@H](O)[C@@H]1N(C)C(=O)CN,outcome,[1],inactive
same,outcome,[2],inactive
same,outcome,[3],inactive
same,outcome,[6],inactive
same,outcome,[4],inactive
CCOC(=O)CCC(=O)O[C@H]1[C@H](O[C@@H]2[C@@H](C)[C@H](O[C@H]3C[C@@](C)(OC)[C@@H](O)[C@H](C)O3)[C@@H](C)C(=O)O[C@H](CC)[C@@](C)(O)[C@H](O)[C@@H](C)C(=O)[C@H](C)C[C@@]2(C)O)O[C@H](C)C[C@@H]1N(C)C,outcome,[1],inactive
same,outcome,[2],inactive
same,outcome,[3],inactive
same,outcome,[4],inactive
CCCc1nc2c(C)cc(-c3nc4ccccc4n3C)cc2n1Cc1ccc(-c2ccccc2C(=O)O)cc1,outcome,[1],inactive
same,outcome,[2],inactive
same,outcome,[5],inactive
CC(C)(C)C(=O)OCC(=O)[C@H]1CC[C@H]2[C@@H]3CCC4=CC(=O)CC[C@]4(C)[C@H]3CC[C@]12C,outcome,[1],inactive
same,outcome,[2],inactive
same,outcome,[5],inactive
same,outcome,[6],inactive
same,outcome,[4],inactive
Cc1cc(C)cc([N+](=O)[O-])c1,outcome,[1],inactive
same,outcome,[2],inactive
same,outcome,[3],inactive
same,outcome,[6],inactive
same,outcome,[4],inactive
CN(CCOc1ccc(NS(C)(=O)=O)cc1)CCc1ccc(NS(C)(=O)=O)cc1,outcome,[1],inactive
same,outcome,[2],inactive
same,AC50,[5],37.7 µM (active)
NS(=O)(=O)c1cc2c(cc1Cl)NC(C(Cl)Cl)NS2(=O)=O (stereo not drawn),outcome,[1],inactive
same,outcome,[2],inactive
same,outcome,[5],inactive
same,outcome,[6],inactive
same,outcome,[4],inactive
C[C@@](Cc1ccc(O)c(O)c1)(NN)C(=O)O,outcome,[1],inactive
same,outcome,[2],inactive
same,outcome,[5],inactive
same,outcome,[6],inactive
same,outcome,[4],inactive
Nc1nc2c(ncn2COCCO)c(=O)[nH]1,outcome,[1],inactive
same,outcome,[2],inactive
same,outcome,[5],inactive
same,outcome,[4],inactive
same,outcome,[7],inactive
same,outcome,[8],inactive
same,outcome,[9],inactive
same,outcome,[10],inactive
same,outcome,[11],inactive
same,outcome,[12],inactive
same,outcome,[13],inactive
same,outcome,[14],inactive
same,outcome,[15],inactive
same,outcome,[16],inactive
same,outcome,[17],inactive
CC(=O)NC[C@H]1CN(c2ccc(N3CCOCC3)c(F)c2)C(=O)O1,outcome,[1],inactive
same,outcome,[2],inactive
same,outcome,[5],inactive
same,outcome,[6],inactive
same,outcome,[4],inactive
CC1=NN(c2ccc(C(=O)O)cc2)C(=O)C1,outcome,[1],inactive
same,outcome,[2],inactive
same,outcome,[5],inactive
same,outcome,[4],inactive
CC1(C)S[C@@H]2[C@H](NC(=O)C(C(=O)Oc3ccc4c(c3)CCC4)c3ccccc3)C(=O)N2[C@H]1C(=O)O (stereo partly drawn),outcome,[1],inactive
same,outcome,[2],inactive
same,outcome,[5],inactive
same,outcome,[4],inactive
